For nine molecules, Potency, outcome and activity change, positive = activation results are on record in PubChem BioAssay (Tox21).

Values joined by “and” are separate entries in the source; they are usually repeats but may differ in a detail not shown here. Equal entries are not always repeated. Inconclusive results are not listed. A structure can be active in one record and inactive in another. Active and inactive are the calls of the source. Unless noted, the call rests on the fitted dose curve; in most records, active means well fitted curve in the direction sought with a large enough effect in the repeat runs; inconclusive means weak or mixed curves; inactive means no such curve, though single readings can be large; an effect the other way counts as inactive or inconclusive.

The nature of test [1]: qHTS assay to identify small molecule antagonists of the estrogen related receptor (ERR) signaling pathway from Tox21 library - cell viability counter screen (AID 1224834). Further: nearly all actives have a fitted effect of over 30% in size. Further: potency means the concentration at half of the fitted maximal effect. In a few lines:
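After 17.5 h of compound exposure at 37 C, ERR cells are incubated with CellTiter-Fluor for 30 min and fluorescence intensity serves as the viability measure.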

Test [2] in a line: qHTS assay to identify small molecule antagonists of the constitutive androstane receptor (CAR) signaling pathway - cell viability counter screen (AID 1224837). Further: nearly all actives have a fitted effect of over 45% in size. In short, it runs like this:
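Counter screen run in HepG2-CYP2B6-hCAR cells: 4 hr settle, compound titration (15 concentrations) with 50 nM CITCO, 23 hr at 37 C/5% CO2, CellTiter-Fluor fluorescence.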

The target of test [3] is Nuclear receptor subfamily 1 group I member 3 (Homo sapiens) (UniProt Q14994). Description: qHTS assay to identify small molecule antagonists of the constitutive androstane receptor (CAR) signaling pathway (AID 1224838).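 Further: HepG2 cells stably expressing hCAR with CYP2B6 luciferase reporter stimulated by CITCO; nearly all actives have a fitted effect of over 40% in size.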 Further: potency means the concentration at half of the fitted maximal effect. In short, it runs like this:
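Cell line: HepG2 double-stable for hCAR and CYP2B6-2.2kb reporter. Agonist: CITCO, 50 nM final. Compounds: 15 concentrations, 24 h, 37 C. Detection: ONE-Glo luminescence.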
For orientation: Quantitative high-throughput screening tests each substance at several concentrations.

For test [4] the target is unchanged. Description: qHTS assay to identify small molecule agonists of the constitutive androstane receptor (CAR) signaling pathway (AID 1224839). Further: nearly all actives have a fitted effect of over 15% in size. Further: potency means the concentration at half of the fitted maximal effect.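 On activation: HepG2 cells stably carrying human CAR and a CYP2B6 luciferase reporter.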 In a few lines:
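Luminescence read-out (ONE-Glo, 30 min, room temperature) from double-stable HepG2-CYP2B6-hCAR cells exposed 24 h to 15-point compound series in presence of 0.75 uM PK11195 final.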

Test [5] is described as follows: qHTS assay to identify small molecule antagonists of the estrogen related receptor signaling pathway with the pleiotropic PPARgamma coactivator (PGC) from Tox21 10K library - cell viability counter screen (AID 1224840; active means well fitted cell-killing curve with a large enough effect in the repeat runs, not every such curve was filed as active; further: nearly all actives have a fitted effect of over 40% in size; further: potency means the concentration at half of the fitted maximal effect). In short, it runs like this:
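Following seeding of 2,000 PGC/ERR cells/well and 6 hours' incubation, test compounds were delivered in DMSO. The plates then sat 17.5 hours at 37 C before a fluorogenic live-cell protease reagent (CellTiter-Fluor) was read after 30 min.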

The target in test [6] is Thyrotropin receptor (Homo sapiens) (UniProt P16473). As to the kind of experiment: qHTS assay to identify small molecule agonists of the thyroid stimulating hormone receptor (TSHR) signaling pathway (AID 1224843; calls by dose curve; further: nearly all actives have a fitted effect of over 45% in size). In short, it runs like this:
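Steps: seed 800 TSHR-HEK293 cells per well; add test compound and hold 30 min at ambient temperature; dispense cAMP-d2 then anti-cAMP cryptate; incubate 1 h at ambient; measure fluorescence intensity.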

The nature of test [7]: qHTS assay to identify small molecule agonists of the hypoxia (HIF-1) signaling pathway - cell viability counter screen (AID 1224844; calls by dose curve; further: nearly all actives have a fitted effect of over 50% in size; further: potency means the concentration at half of the fitted maximal effect). In a few lines:
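Cells (HRE-bla ME-180, 2,000 per well) sat 5 hrs at 37C, got compound for 17 hrs, were read for CCF4-AM FRET, and were finally lysed with CellTiter-Glo for a 30 min room-temperature luminescence read.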

The nature of test [8]: qHTS assay to identify small molecule agonists of H2AX (AID 1224845; active means well fitted activation curve with a large enough effect in the signal ratio in the repeat runs, not every such curve was filed as active; the % refers to the signal ratio). In short, it runs like this: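 Wild-type CHO-K1 cells, plated overnight, exposed 3hr at 37C to 15 concentrations (0.76% DMSO final). Lysed, then HTRF anti-pH2AX (S139) cryptate and anti-H2AX-d2 antibodies, 24 hr room temperature; 665/620 nm emission read.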
The nature of test [9]: qHTS assay to identify small molecule agonists of the hypoxia (HIF-1) signaling pathway (AID 1224846; active means well fitted activation curve with a large enough effect in the signal ratio in the repeat runs, not every such curve was filed as active; the % refers to the signal ratio). In a few lines:
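A low-serum medium (0.5% dialyzed FBS) holding 2,000 HRE-bla ME-180 cells per well is preincubated for 5 hrs, dosed with compounds by pintool, and kept a further 17 hrs at 37C, 5% CO2 before CCF4-AM FRET detection of beta-lactamase.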

Test [10] can be described thus: qHTS assay to identify small molecule agonists of H2AX - cell viability counter screen (AID 1224847; calls by dose curve; further: nearly all actives have a fitted effect of over 30% in size; further: potency means the concentration at half of the fitted maximal effect). In short, it runs like this: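 CHO-K1 wt, 1000 cells/well, o/n 37C; cpds 15 conc, 3 h 37C, 0.76% DMSO; CellTiter-Glo, 30 min RT, luminescence.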
A short description of test [11]: qHTS RealTime-Glo MT Cell Viability Assay in HepG2 cells - 24 hour (AID 1224867). Further: nearly all actives have a fitted effect of over 50% in size. In a few lines:
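Viability was tracked continuously by NanoLuc luminescence from prosubstrate reduced by living HepG2 cells, at successive time points over 40 h of compound exposure. Cells with reagent were preincubated 5 h at 37 °C before compound addition.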

A short description of test [12]: qHTS RealTime-Glo MT Cell Viability Assay in HEK293 cells - 32 hour (AID 1224868). Further: nearly all actives have a fitted effect of over 50% in size. Further: potency means the concentration at half of the fitted maximal effect. In short, it runs like this: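 Viability tracked continuously by luminescence as live cells reduce a prosubstrate for NanoLuc; HEK293 cells preincubated 5 h, compound-treated at 37 C, and read at 0, 8, 16, 24, 32 and 40 h.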
Test [13] is described as follows: A CellTox Green Cytotoxicity Assay to monitor cytotoxicity in HEK293 cells - 0 hour (AID 1224869). Further: nearly all actives have a fitted effect of over 50% in size. In a few lines:
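Fluorescence intensity, read at 0, 8, 16, 24, 32 and 40 h of compound treatment, reflected dye binding to DNA of dead HEK293 cells; compounds (23 nL, DMSO) were added 5 h after plating cells with reagent.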

Test [14] is described as follows: qHTS assay to identify small molecule agonists of the constitutive androstane receptor (CAR) signaling pathway - cell viability counter screen (AID 1224836). Further: nearly all actives have a fitted effect of over 45% in size. In a few lines: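 Viability read-out: CellTiter-Fluor fluorescence after 23 h compound exposure at 37 C/5% CO2 in double-stable HepG2-CYP2B6-hCAR cells, with PK11195 present at 0.75 uM final; compounds tested in 15-point titration.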

Test [15] in a line: qHTS assay to identify small molecule antagonists of the estrogen related receptor signaling pathway with the pleiotropic PPARgamma coactivator (PGC) from Tox21 10K library (AID 1224841; call rule not given here). In short, it runs like this:
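qHTS antagonist format: PGC/ERR cells, 2k/well, compound in DMSO by pin transfer after 6 h attachment, 18 h treatment at 37 C, One-Glo luminescence read at 30 min.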

Test [16] can be described thus: qHTS assay to identify small molecule agonists of the estrogen related receptor signaling pathway with the pleiotropic PPARgamma coactivator (PGC) from Tox21 10K library (AID 1224842). Further: nearly all actives have a fitted effect of over 15% in size. Further: potency means the concentration at half of the fitted maximal effect. In a few lines:
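PGC/ERR reporter cell line, 2,000 cells per well, incubated 6 h at 37 C before 23 nL compound in DMSO was added. After 18 h at 37 C, One-Glo luminescence read following 30 min at room temperature.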

The nature of test [17]: qHTS assay to identify small molecule antagonists of the estrogen related receptor (ERR) signaling pathway from Tox21 library (AID 1224848). Further: nearly all actives have a fitted effect of over 50% in size. In short, it runs like this: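 Luminescent reporter read-out (ONE-Glo) from NTP's ERR cell line after 18 h treatment at 37 C with DMSO-dissolved Tox21 compounds; cells pre-plated 6 h beforehand at 2,000 per well.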
The nature of test [18]: qHTS assay to identify small molecule agonists of the estrogen related receptor (ERR) signaling pathway from Tox21 library (AID 1224849; calls by dose curve; further: nearly all actives have a fitted effect of over 15% in size). As to conditions: ERR reporter cell line, ONE-Glo luciferase, 18 h; at 92.4 µM (top of the series) unless noted. In short, it runs like this: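 Screening used an NTP-provided ERR luciferase cell line. Compounds in DMSO were added 6 h after seeding and left 18 h at 37 C before a 30 min ONE-Glo step and luminescence reading.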

For test [19], the target named is Luciferin 4-monooxygenase (Photinus pyralis) (UniProt P08659). Description: qHTS assay to identify small molecule inhibitors of firefly luciferase (AID 1224835). Further: nearly all actives have a fitted effect of over 25% in size. In short, it runs like this: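 Biochemical qHTS: compounds run as interplate titrations against purified firefly enzyme, with D-luciferin and ATP each at its KM concentration. Light output recorded by CCD imaging.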
Luciferin 4-monooxygenase (Photinus pyralis), sequence (P08659 whole entry, looked up): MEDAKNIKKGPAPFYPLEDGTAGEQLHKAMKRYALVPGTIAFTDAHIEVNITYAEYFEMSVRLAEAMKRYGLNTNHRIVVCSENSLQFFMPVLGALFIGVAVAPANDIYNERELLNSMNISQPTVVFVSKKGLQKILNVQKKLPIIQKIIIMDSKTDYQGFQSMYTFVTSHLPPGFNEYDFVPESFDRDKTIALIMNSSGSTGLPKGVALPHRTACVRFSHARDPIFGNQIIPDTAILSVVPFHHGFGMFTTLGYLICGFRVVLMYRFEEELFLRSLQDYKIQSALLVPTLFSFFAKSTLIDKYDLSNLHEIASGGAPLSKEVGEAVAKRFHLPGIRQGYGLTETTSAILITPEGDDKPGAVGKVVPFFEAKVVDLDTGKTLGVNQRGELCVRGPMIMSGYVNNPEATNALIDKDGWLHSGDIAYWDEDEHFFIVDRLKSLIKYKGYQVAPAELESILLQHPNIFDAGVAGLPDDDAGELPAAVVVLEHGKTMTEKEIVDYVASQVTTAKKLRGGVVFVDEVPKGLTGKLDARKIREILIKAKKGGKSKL
On the % scale 0 is the no-effect control and ±100 the full control effect.

Nuclear receptor subfamily 1 group I member 3 (Homo sapiens), sequence (Q14994 whole entry, looked up): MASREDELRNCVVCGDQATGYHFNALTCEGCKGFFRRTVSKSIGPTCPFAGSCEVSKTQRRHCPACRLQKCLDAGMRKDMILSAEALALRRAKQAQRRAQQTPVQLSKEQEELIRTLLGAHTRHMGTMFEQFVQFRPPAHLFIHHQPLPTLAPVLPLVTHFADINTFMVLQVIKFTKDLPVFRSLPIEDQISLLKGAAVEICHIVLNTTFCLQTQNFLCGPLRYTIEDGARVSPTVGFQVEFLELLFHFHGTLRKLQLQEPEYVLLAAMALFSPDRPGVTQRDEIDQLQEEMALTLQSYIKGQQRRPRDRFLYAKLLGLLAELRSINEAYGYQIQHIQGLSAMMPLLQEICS
Thyrotropin receptor (Homo sapiens), sequence (P16473 whole entry, looked up): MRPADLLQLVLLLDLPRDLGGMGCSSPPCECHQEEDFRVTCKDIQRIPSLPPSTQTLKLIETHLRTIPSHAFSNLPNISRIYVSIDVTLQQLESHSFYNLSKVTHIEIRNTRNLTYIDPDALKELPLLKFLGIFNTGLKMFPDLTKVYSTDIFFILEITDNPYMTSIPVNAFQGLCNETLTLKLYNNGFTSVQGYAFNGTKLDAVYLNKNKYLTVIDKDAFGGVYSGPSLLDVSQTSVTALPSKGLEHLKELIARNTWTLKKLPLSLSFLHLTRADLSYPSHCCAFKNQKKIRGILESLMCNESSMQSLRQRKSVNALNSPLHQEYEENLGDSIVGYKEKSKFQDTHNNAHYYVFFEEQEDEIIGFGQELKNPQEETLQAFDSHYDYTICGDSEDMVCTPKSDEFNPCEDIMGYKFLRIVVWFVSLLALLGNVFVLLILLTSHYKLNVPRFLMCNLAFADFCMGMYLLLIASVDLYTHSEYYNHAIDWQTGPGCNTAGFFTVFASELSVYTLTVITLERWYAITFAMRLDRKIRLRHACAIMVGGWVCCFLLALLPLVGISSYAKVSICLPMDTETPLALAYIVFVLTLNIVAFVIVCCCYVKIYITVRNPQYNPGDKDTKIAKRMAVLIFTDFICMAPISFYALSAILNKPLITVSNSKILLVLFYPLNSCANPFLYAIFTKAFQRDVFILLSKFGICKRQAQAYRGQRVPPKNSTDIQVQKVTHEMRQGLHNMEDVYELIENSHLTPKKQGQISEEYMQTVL

For `CCOC(=O)CC(SP(=S)(OC)OC)C(=O)OCC` (stereo not given), the Potency entry in test [1], in test [2], in test [3], in test [5], in test [6] and in test [10] was “inactive” in each case. Besides, the Potency entry in [11] and in [12] was “inactive” in each case. Moreover, the Potency is 21.7 µM (active) and 26.6 µM (active) in test [4]; 49 µM (active) and inactive in test [7]. Moreover, the result in test [8], in [9] and in test [13] was inactive.

Take `OCC(Cl)CCl` (stereo not given): the Potency result in test [1], in [14], in test [2], in test [5], in [7] and in test [10] was “inactive” each time. The Potency result in test [11] and in test [12] was “inactive” each time. Also, the call in test [8], in [9] and in test [13] was inactive.

Consider `CC(C)(N)Cc1ccccc1Cl`, for which the Potency entry in test [1], in test [14], in test [2], in test [5], in [15] and in test [16] was “inactive” throughout. Also, the Potency entry in test [6], in test [7], in [17] and in test [11] was “inactive” in each case. The molecule was called inactive in test [8] and in [13]. Besides, in test [18], the activity change, positive = activation is -8.42% [at 42.5 µM] (inactive).

As to `Cc1ccc(-c2nc3ccc(C)cn3c2CC(=O)N(C)C)cc1`, the Potency result in [1], in test [2], in [3], in test [5], in test [15] and in test [6] was “inactive” throughout. Also, the Potency result in test [7], in test [10], in [17] and in [11] was “inactive” in each case. Moreover, in test [16], the Potency was 10.6 µM (active). Moreover, the result in test [8], in test [9] and in test [13] was inactive. Also, in test [18], the activity change, positive = activation is 37.3% [at 42.5 µM] (active).

For the molecule `O=C(O)C(F)(F)C(F)(F)C(F)(F)C(F)(F)C(F)(F)C(F)(F)F`, the Potency result in [1], in test [14], in test [2], in test [3], in test [4] and in [5] was “inactive” in each case. For the same molecule, the Potency entry in [6], in [11] and in test [12] was “inactive” throughout. Further, the outcome in test [8], in test [9] and in [13] was inactive.

As for `C[C@H]1CCCC(=O)CCC/C=C/c2cc(O)cc(O)c2C(=O)O1`, the Potency in [1] was 26.3 µM (active) and 17.8 µM (active); in [3], 20.9 µM (active); in test [5], 23.4 µM (active); in test [10], 86.5 µM (active) and inactive; in [12], 21.1 µM (active). The Potency result in test [4], in [7] and in [11] was “inactive” throughout. The outcome in test [8] and in test [13] was inactive.

For `CCOC(=O)COc1ccc(Cl)cc1Cl`, the Potency result in test [1], in test [14], in test [2], in test [3], in test [5] and in test [7] was “inactive” throughout. For the same molecule, the Potency result in test [10], in test [11] and in test [12] was “inactive” throughout. Further, the call in test [8], in [9] and in [13] was inactive.

Take `C=CCc1cc(OC)c2c(c1)OCO2`: the Potency result in test [1], in test [2], in test [3], in test [4], in test [5] and in test [6] was “inactive” throughout. In addition, the Potency entry in test [7], in test [10] and in test [11] was “inactive” throughout. Further, the call in test [8], in test [9] and in test [13] was inactive.

Consider `CC[C@H](O)C(C[C@H](C)N(C)C)(c1ccccc1)c1ccccc1`, for which the Potency result in test [19], in [14], in test [2], in [3], in test [4] and in test [5] was “inactive” each time. For the same molecule, the Potency result in test [6], in test [7] and in [11] was “inactive” throughout. Besides, the call in test [8], in [9] and in test [13] was inactive.
